Bioassay records from PubChem BioAssay.
HIV RNase H inh: blocks HIV-1 RNase H cleavage of RNA/DNA duplex; hit rate 1.9% among 65,000; P04585; RT-RNase H RNA/DNA duplex cleavage, fluorescence; inhibition, % at 10 µM; in the data active = inhibition above about 50%
The depositor's hits bear a star. This excerpt belongs to a sample that is enriched for hits.

SMILES	HIV RNase H inh
O=c1c2ccc(-c3nnc4n3-c3ccccc3SC4)cc2nc2n1CCCCC2	-7
O=C(COc1ccc(-c2nnco2)cc1)NC1CCCc2ccccc21 (centres undefined)	-16
N=C1C(c2nc3ccccc3c(=O)[nH]2)=C(O)CN1CCO	-5
COc1ccc(N2C(=O)C3CCCN3C2c2ccccc2)cc1Cl (centres undefined)	-10
NC(=O)CN(c1ccccc1)C1SC(=O)N(Cc2ccccc2)C1=O (centres undefined)	2
CCOc1ccccc1NC(=O)CC1NCCNC1=O (centres undefined)	0
CN(CC1CCCO1)S(=O)(=O)c1ccc(C(=O)Nc2nc(-c3ccccn3)cs2)cc1 (centres undefined)	11
CC1(C)NC(=O)NC2(C)NC(=O)NC(C)(C)C12 (centres undefined)	-12
OC(COc1ccc2c(c1)CCC2)Cn1cnc2ccccc21 (centres undefined)	-21
COCCOC(=O)c1c(C)nc(SCC(=O)Nc2ccc(C)cc2)c(C#N)c1-c1ccco1	0
COc1ccc(Br)cc1C1NC(=O)c2c(sc3c2CCN(C)C3)N1 (centres undefined)	-2
COC(=O)Nc1sccc1C(=O)Nc1sccc1C(=O)OC	54*
CCOC(=O)c1ccc(NC(=O)C2C3C=CC(C3)C2C(=O)O)cc1 (centres undefined)	9
CCOc1ccc(N2CCCn3c2nc2c3c(=O)n(CCc3ccccc3)c(=O)n2C)cc1	4
COn1c(SCC(=O)N(C)C)nc2ccccc2c1=O	-3
O=C(COc1ccc2c(c1)OCO2)Nc1ccc2c(c1)oc1ccccc12	59*
N#Cc1c2c(c(=S)n(-c3ccccc3)c1N)CCCC2	70*
N#CC1=C(N)OC(c2ccccc2)=C(C#N)C1c1ccc2c(c1)OCO2 (centres undefined)	-13
O=C(NCC(=O)N(Cc1cccs1)C(C(=O)NC1CCCC1)c1ccco1)c1cccs1 (centres undefined)	1
CCN(CCCNC(=O)CN(C)S(=O)(=O)c1cccc2nsnc12)c1ccccc1	-15
O=C(c1ccc(Cl)cc1)c1ccccc1C(=O)N1CCOCC1	3
O=C(NCCN1CCCC1)c1cc(-c2ccncc2)nc2ccc(S(=O)(=O)N3CCOCC3)cc12	3
CCOC(=O)C1CCCN(C(=O)Cn2cnc3c2c(=O)n(C)c(=O)n3C)C1 (centres undefined)	-8
COCCN(C(=O)C1CC1)c1nnc(-c2cccc(C)c2)s1	-6
Cc1oc2c(O)c(O)ccc2c(=O)c1-c1cnn(-c2ccccc2)c1	35
SMILES	HIV RNase H inh
NC(=O)C1(N2CCCCC2)CCN(Cc2ccccc2Cl)CC1	-1
Cc1cc(OCC(=O)NCc2nc(-c3ccccc3)no2)c(C)cc1Br	-4
Cc1cccc(C(=O)Nc2ccccc2C(=O)OCc2c(C)noc2C)c1	-17
CN1C(=O)c2cccc(NC(=O)Cc3ccccc3)c2C1=O	-30
COc1ccc2c(C)c(C(=O)NCC(C)O)oc2c1OC (centres undefined)	-9
COCCOC(=O)C1=C(C)NC2=C(C(=O)CC(C)(C)C2)C1c1cc2c(cc1Br)OCO2 (centres undefined)	3
O=S(=O)(Nc1ccccc1Cl)c1ccc(F)cc1	-6
CCOC(=O)N1CCN(C(=O)CN(c2cccc(C(F)(F)F)c2)S(C)(=O)=O)CC1	-7
CC(C)Cn1c2c(c(O)c(C(=O)Nc3ccc(F)cc3)c1=O)CCCC2	7
Cc1cccc(-n2ncc3c(Nc4ccc(F)cc4)ncnc32)c1	-19
COc1ccc(NC(=O)c2cnc3ccccn3c2=O)cc1OC	-10
O=C(NCCN1CCCC1)c1ccc2c(=O)n(CCc3ccccc3)c(=O)[nH]c2c1	11
COc1ccccc1NC(=O)c1ccccc1SC	-44
COCC(C)NCc1ccccc1C (centres undefined)	-9
CS(=O)(=O)N(CC(=O)N1CCCCCC1)c1ccc2c(c1)OCCO2	-13
CN1CCc2c(sc3c2C(=O)NC(c2ccco2)N3)C1 (centres undefined)	0
COC(=O)CN(c1ccccc1F)S(=O)(=O)c1ccccc1	-12
COc1ccc2[nH]c(=O)c(CNC3CCCCC3)cc2c1	-3
Cc1ccc(-n2c(SCC(=O)NCc3ccco3)nc3sc(C)c(C)c3c2=O)cc1	55*
CCCCOC(=O)Nc1ccc(S(=O)(=O)Nc2cc(C)nc(C)n2)cc1	-2
CCC(c1nnnn1Cc1ccco1)N(CCc1ccccc1)Cc1cc2cc(C)ccc2[nH]c1=O (centres undefined)	61*
Cc1nnc2sc(-c3ccc(NC(=O)c4ccc(-c5ccc(Cl)cc5Cl)o4)cc3)nn12	50*
O=C(c1ccccc1)c1ccccc1C(=O)N1CCOCC1	-2
CCOc1ccc2nc(NC(=O)C3CCCN(S(=O)(=O)c4cccs4)C3)sc2c1 (centres undefined)	16
Cc1cc(NC(=O)Cn2nc(-c3ccccc3F)ccc2=O)ccc1-n1cnnn1	-6
SMILES	HIV RNase H inh
C=CC(=C)CC(NC)c1ccccc1 (centres undefined)	51*
Cc1cc(N/C=C2\CCCCC2=O)no1	-2
COc1ccc(N=C(C)C2=C(O)COC2=O)cc1	6
CC(C)Oc1ccc(C2CC(=O)NC3=C2C(=O)CCC3)cc1 (centres undefined)	-8
CC1=NC(C(F)(F)F)(C(F)(F)F)C2=C(CC(C)(C)CC2=O)N1Cc1ccco1	1
Cc1oc(/N=C/c2c(O)ccc3ccccc23)c(C#N)c1C	73*
CC(C)n1c(SCCCc2ccccc2)nc2c1c(=O)[nH]c(=O)n2C	56*
N#CC1=C(N)N2C(=C(C#N)C1c1ccccc1)Sc1ccccc12 (centres undefined)	2
CCOC(=O)C(NC=O)(NC(C)(C)C)C(=O)OCC	-12
Cc1ccnc(N2CCC(C(=O)Nc3cccc(C(F)(F)F)c3)CC2)n1	-22
O=C(Nc1ccc2c(c1)OCO2)OCc1ccccc1	-46
O=C1CN(Cc2ccccc2)C(=NCc2ccco2)S1	-19
COc1ccc(N2CCn3c2nc2c3c(=O)n(CCCc3ccccc3)c(=O)n2C)cc1	60*
CCOc1ccc(OCC(=O)Nc2ccc(S(=O)(=O)Nc3cc(C)nc(C)n3)cc2)cc1	52*
CCOC(=O)c1c(C)n(C)c2c(C)cc(O)c(OC(=O)CC)c12	56*
CC1(C)Cc2c(C#N)c(N)sc(=S)c2CS1	62*
CS(=O)(=O)N(CC(=O)N1CCCC1)c1cccc(Cl)c1	-18
CCOC(=O)c1c(C)c(C(=O)N(C)C2CCCCC2)c(C)n1C	3
CC1=C(C#N)C(C(F)(F)F)(C(F)(F)F)N=C(c2ccco2)N1	-20
C=C(CC)C(=O)c1ccc(OCC(=O)O)c(Cl)c1Cl	30
COc1ccc(-c2nc3c(c(=O)n(C)c(=O)n3C)n2CC2CC(c3ccccc3)=NO2)cc1OC (centres undefined)	-11
Cc1ccc(-c2nc(NC(=O)CSc3nnc4scc(-c5ccccc5)n34)ns2)cc1	0
Cc1ccc(C)c(OCC(=O)Nc2nonc2NC(=O)COc2cc(C)ccc2C)c1	73*
O=C(NCc1ccco1)c1ccc2c(=O)n(CCC3=CCCCC3)c(=O)[nH]c2c1	52*
CC(C)c1ccc2oc(=O)cc(CN3CCN(c4ccc(F)cc4)CC3)c2c1	42
SMILES	HIV RNase H inh
O=C(CN1CCN(S(=O)(=O)c2ccc(Cl)cc2)CC1)Nc1ccc2c(c1)OCCO2	-7
Oc1ccccc1C(=S)N1CCCCCC1	38
COc1ccc(N(CC(=O)N2CCCCC2)S(=O)(=O)c2ccccc2)c(OC)c1	-26
CC(=O)N1CCc2cc(S(=O)(=O)NC(CC(C)C)C(=O)N3CCn4c3nc3ccccc34)ccc21 (centres undefined)	-9
CN1C(=O)c2c(sc3c2CCCC3)NC1c1ccccc1O (centres undefined)	52*
CCOc1ccc(C2CC(=O)NC3=C2C(=O)CCC3)cc1Cl (centres undefined)	-14
CC(=O)C1=C(C)NC(SCC(=O)c2ccc(F)cc2)=C(C#N)C1c1ccco1 (centres undefined)	-7
COc1ccc(C(c2nnnn2CCc2ccccc2)N2CCN(C)CC2)cc1OC (centres undefined)	3
